In test [1] the test system is Human papillomavirus type 1a protein E7 (residues 44-93). Description: small molecules binding HPV E7 44-93 – biochemical, small-molecule microarray, residues 44-93, 635 nm fluorescence, primary screen (AID 1108).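 Also: E7 fragment applied at 1 µg/mL in TBST for 1 h at 4 C; score combines spot fluorescence with its signal to noise ratio.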 The settings on record: fluorescence 635 nm, higher = more signal.
Test [2] in a line: hepatitis C replication reporter changes, two-sided – Huh7 cells, luciferase reporter, HCV replication inhibitor project, primary screen (AID 1109).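 Also: huh7 hepatoma cells harbouring a luciferase neomycin HCV replicon reporter; luciferase luminescence as measure of HCV replicon replication; test concentration not given here.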 As to conditions: Huh7 HCV replicon luciferase reporter, 48 h; higher = more signal.
For test [3], the target named is Left-right determination factor 2 (Homo sapiens) (UniProt O00292). Description: small molecules binding LEFTY2 protein – biochemical, small-molecule microarray, 635 nm fluorescence scan, primary screen (AID 1110). As to conditions: higher = more signal.
Sequence of Left-right determination factor 2 (Homo sapiens) (O00292 whole entry, looked up): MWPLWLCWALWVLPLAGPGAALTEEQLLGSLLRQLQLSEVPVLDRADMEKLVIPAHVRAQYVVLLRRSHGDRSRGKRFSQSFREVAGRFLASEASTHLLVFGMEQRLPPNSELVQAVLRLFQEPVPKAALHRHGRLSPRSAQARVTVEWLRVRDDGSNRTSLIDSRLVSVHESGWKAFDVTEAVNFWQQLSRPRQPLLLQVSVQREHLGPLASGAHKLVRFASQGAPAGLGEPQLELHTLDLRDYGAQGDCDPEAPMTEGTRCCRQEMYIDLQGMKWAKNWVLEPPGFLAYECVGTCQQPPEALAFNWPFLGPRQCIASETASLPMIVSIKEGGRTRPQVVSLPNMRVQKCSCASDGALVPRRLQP
Test [4] deals with Calmodulin-1 (Homo sapiens) (UniProt P0DP23). Nature of the test: small molecules binding calmodulin-1 with EGTA – biochemical, small-molecule microarray, Cy5-labelled CALM1, profiling panel (AID 1111).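 Also: labelled calmodulin applied in Tris saline Tween buffer holding calcium plus EGTA and DTT.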 As to conditions: Cy5-CALM1 binding fluorescence, higher = more signal.
Test [5] has the same target. Nature of the test: small molecules binding Ca-loaded calmodulin-1 – biochemical, small-molecule microarray, Cy5-labelled CALM1, plus calcium, artefact control for SMM control-protein annotation, profiling panel (AID 1112).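 Also: score merges spot fluorescence with signal to noise from triplicate slides.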 The settings on record: Cy5-CALM1 binding fluorescence, higher = more signal.
Test [6] can be described thus: probe aWnt5a binding to arrayed compounds – biochemical, biotinylated probe, 635/667 nm fluorescence, primary screen (AID 1113).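 Also: score merges 667 nm fluorescence intensity with signal-to-noise per printed feature.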 The settings on record: small-molecule microarray, higher = more signal.
Test [7] is described as follows: probe aShh binding to arrayed compounds – biochemical, biotinylated probe, 635/667 nm fluorescence, primary screen (AID 1114).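 Also: probe is biotin-labelled aShh protein from a stem cell growth factor screen; measures binding of labelled protein to compounds printed on the slide; score merges feature fluorescence at 667 nm with signal-to-noise.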 As to conditions: small-molecule microarray, higher = more signal.
A short description of test [8]: probe aNog binding to arrayed compounds – biochemical, biotinylated probe, 635/667 nm fluorescence, primary screen (AID 1115).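 Also: probe is biotinylated aNog protein used at 0.15 µg/mL for 1 h at 4 C; z-score combines 667 nm fluorescence of each spot with its signal to noise.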 As to conditions: small-molecule microarray, higher = more signal.
The target of test [9] is Torsin-1A-interacting protein 1 (Homo sapiens) (UniProt Q5JTV8). Description: compound microarray binding of lysate hLAP1 – cell lysate, small-molecule microarray, COS7 lysate, 635/667 nm fluorescence, primary screen (AID 1116). The settings on record: 635 nm fluorescence, higher = more signal.
Sequence of Torsin-1A-interacting protein 1 (Homo sapiens) (Q5JTV8 whole entry, looked up): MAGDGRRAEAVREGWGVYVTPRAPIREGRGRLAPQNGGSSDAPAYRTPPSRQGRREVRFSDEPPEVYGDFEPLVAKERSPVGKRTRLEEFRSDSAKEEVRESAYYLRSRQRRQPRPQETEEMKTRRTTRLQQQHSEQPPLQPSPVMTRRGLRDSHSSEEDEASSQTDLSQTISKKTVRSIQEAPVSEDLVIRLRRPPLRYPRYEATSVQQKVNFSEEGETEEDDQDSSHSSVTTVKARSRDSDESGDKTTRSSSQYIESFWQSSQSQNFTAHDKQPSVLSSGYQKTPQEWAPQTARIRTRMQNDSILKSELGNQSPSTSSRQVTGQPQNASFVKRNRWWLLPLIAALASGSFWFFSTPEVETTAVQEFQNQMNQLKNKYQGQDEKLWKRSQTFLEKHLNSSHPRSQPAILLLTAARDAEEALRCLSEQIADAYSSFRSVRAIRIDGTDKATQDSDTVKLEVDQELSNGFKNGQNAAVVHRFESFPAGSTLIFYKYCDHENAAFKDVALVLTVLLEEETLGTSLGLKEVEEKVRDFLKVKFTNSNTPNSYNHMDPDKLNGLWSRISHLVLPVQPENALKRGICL
Test [10] deals with Alpha-bungarotoxin (Bungarus multicinctus) (UniProt P60615). Nature of the test: compounds binding labelled alpha-BTX control protein – biochemical, small-molecule microarray, Alexa647 label, 635/667 nm fluorescence, artefact control for SMM control protein annotation, profiling panel (AID 1117). The settings on record: alpha-BTX-A647 binding fluorescence, higher = more signal.
Sequence of Alpha-bungarotoxin (Bungarus multicinctus) (P60615 whole entry, looked up): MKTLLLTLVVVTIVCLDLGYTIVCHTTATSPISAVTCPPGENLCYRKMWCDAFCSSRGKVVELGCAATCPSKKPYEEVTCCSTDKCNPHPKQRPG

The target of another test is Albumin (Bos taurus) (UniProt P02769). Description: compounds binding labelled BSA control protein – biochemical, small-molecule microarray, Alexa647 label, 635/667 nm fluorescence, artefact control for SMM control protein annotation, profiling panel (AID 1118).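 Also: score merges 667 nm emission intensity and signal-to-noise per printed compound spot.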 The settings on record: BSA-A647 binding, fluorescence 635 nm, higher = more signal.
Sequence of Albumin (Bos taurus) (P02769 whole entry, looked up): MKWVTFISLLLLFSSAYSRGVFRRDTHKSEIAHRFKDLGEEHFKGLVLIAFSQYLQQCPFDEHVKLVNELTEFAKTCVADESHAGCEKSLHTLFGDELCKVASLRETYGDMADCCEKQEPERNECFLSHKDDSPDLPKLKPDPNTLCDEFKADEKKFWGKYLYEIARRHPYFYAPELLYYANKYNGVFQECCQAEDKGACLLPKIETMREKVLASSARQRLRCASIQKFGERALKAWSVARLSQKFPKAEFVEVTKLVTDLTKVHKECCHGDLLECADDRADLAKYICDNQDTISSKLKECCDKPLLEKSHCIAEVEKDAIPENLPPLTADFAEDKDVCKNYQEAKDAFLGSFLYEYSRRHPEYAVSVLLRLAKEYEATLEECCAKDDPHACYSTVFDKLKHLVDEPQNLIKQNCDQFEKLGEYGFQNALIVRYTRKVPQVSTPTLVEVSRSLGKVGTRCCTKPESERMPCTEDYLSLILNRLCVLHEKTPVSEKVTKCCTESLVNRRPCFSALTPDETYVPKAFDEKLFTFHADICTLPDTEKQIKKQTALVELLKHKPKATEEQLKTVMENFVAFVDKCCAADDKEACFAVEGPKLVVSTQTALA
The nature of test [11]: probe aXIP binding to arrayed compounds – biochemical, NeuroSMM set, 635/667 nm fluorescence, primary screen (AID 1119).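 Also: probe is the protein aXip251-270 applied at 1 µg/mL to compound-printed slides; binding of probe to printed compounds measured as 667 nm fluorescence plus signal to noise.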 As to conditions: small-molecule microarray, higher = more signal, called active from +8 up or from −8 down.
Test [12] in a line: probe aNOTCH3 binding on compound microarray – biochemical, small-molecule microarray, 635/667 nm fluorescence, primary screen (AID 1120).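 Also: probe is a biotin-tagged antibody raised against NOTCH3 rather than NOTCH3 protein; score merges spot fluorescence near 667 nm with spot signal to noise.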 As to conditions: higher = more signal.
A short description of test [13]: probe aNOTCH2 binding on compound microarray – biochemical, small-molecule microarray, 635/667 nm fluorescence, primary screen (AID 1121).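 Also: score merges feature fluorescence read at 667 nm with its signal to noise.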 The settings on record: higher = more signal.
Test [14] has as its target Carbonic anhydrase 2 (Homo sapiens) (UniProt P00918). Description: compounds binding carbonic anhydrase 2 – biochemical, small-molecule microarray, Alexa647-labelled CAII, profiling panel (AID 1122). As to conditions: CAII-A647 binding fluorescence, higher = more signal.
Test [15] can be described thus: COS7 lysate on small-molecule microarray, probe aHis, 635 nm (AID 1123).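 Also: z-score combines 667nm fluorescence intensity with signal-to-noise per printed compound spot.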 As to conditions: COS7 cell lysate, fluorescence, higher = more signal.
Test [16] in a line: probe aLAP1 signal on lysate-treated microarray – cell lysate, small-molecule microarray, COS7 lysate, primary screen (AID 1124).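 Also: lysate comes from COS7 cells expressing LAP1 and is applied at 0.3 µg/mL; score merges spot fluorescence near 667 nm with signal-to-noise over triplicate slides.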 As to conditions: probe aLAP1, fluorescence, higher = more signal.
The test system of the next test is Sam68 (KHDRBS1). Nature of the test: compounds binding KHDRBS1 protein – biochemical, small-molecule microarray, 635 nm fluorescence, primary screen (AID 1125).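 Also: score merges 667 nm channel intensity with signal to noise over triplicate slides.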 The settings on record: higher = more signal.
Test [17] has as its system Chordin-like protein 2 (CHRDL2). Nature of the test: compounds binding chordin-like 2 – biochemical, small-molecule microarray, 635 nm fluorescence, primary screen (AID 1126).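 Also: printed compound slides probed with Chrdl2 protein at 4 µg/mL for 1 h at 4 C; score merges 667 nm emission intensity with signal to noise over three replicate slides.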 As to conditions: fluorescence 635 nm, higher = more signal.
Test [18] deals with Concanavalin-A (Canavalia ensiformis) (UniProt P02866). Description: compounds binding concanavalin A lectin – biochemical, small-molecule microarray, Alexa647 label, 635 nm, artefact control for SMM control protein annotation, primary screen (AID 1127).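 Also: z combines 667 nm emission intensity with signal-to-noise across three replicate slides.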 As to conditions: ConA-A647 binding fluorescence, higher = more signal.
Sequence of Concanavalin-A (Canavalia ensiformis) (P02866 whole entry, looked up): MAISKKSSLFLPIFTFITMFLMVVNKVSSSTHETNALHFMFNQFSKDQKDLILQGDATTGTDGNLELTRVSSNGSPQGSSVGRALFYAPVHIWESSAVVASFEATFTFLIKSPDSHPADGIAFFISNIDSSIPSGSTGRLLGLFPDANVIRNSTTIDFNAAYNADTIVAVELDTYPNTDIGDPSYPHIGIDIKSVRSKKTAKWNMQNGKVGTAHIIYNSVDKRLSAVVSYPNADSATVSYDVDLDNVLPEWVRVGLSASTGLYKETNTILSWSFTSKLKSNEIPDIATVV

The source made the active and inactive calls.

Take `C=CCN1C(=O)[C@@]2(O[C@@H](CCn3cc([C@H](O)c4ccccc4)nn3)[C@H]([Si](C)(C)c3ccc(OC)cc3)[C@H]2C)c2ccccc21`: the composite z-score is 0.733 in test [1]; 0.245 in test [3]; 0.134 in test [4]; -0.506 in test [5]; 0.0973 in [6]; -0.0769 in [7]. Moreover, the composite z-score in test [8] was 0.0308; in test [9] it was 0.676; in [10], 1.21; with Albumin (Bos taurus), 0.205; in [12], 0.221; in [13], -0.151. Besides, the composite z-score is 0.499 in test [14]; 0.422 in test [15]; 0.572 in [16]; 1.08 in the test with Sam68 (KHDRBS1); 0.333 in [17]; 1.01 in test [18]. In addition, the z-score in test [2] was -3.04. Moreover, the composite Z-score in test [11] is 0.363 (inactive).
As to `COCCOC(=O)N1C(=O)[C@@]2(c3cc(C#CCC(C(=O)OC)C(=O)OC)ccc31)[C@H](c1ccc(OCCO)cc1)N1[C@H](c3ccccc3)[C@H](c3ccccc3)OC(=O)[C@H]1[C@@H]2C(=O)N1CCN(c2ncccn2)CC1`, the composite z-score in [1] was 1.17; in test [3] it was 0.603; in test [4], 1.41; in test [5], 0.377; in test [6], -0.0236; in test [7], 0.184. Further, the composite z-score in test [8] is 0.363; in test [9] it was 1.33; in [10], 1.85; in the test with Albumin (Bos taurus) it was 0.758; in [12], 0.196; in test [13] it was -0.14. The composite z-score came out at 0.35 in test [14]; 2.33 in [15]; 0.265 in [16]; 1.29 in the test on Sam68 (KHDRBS1); 0.293 in test [17]; 1.1 in test [18]. Besides, the z-score in test [2] was -1.46. Moreover, the composite Z-score in [11] was -0.341 (inactive).
Take `C=CCOC(=O)[C@@H]1[C@H]2C(=O)O[C@H](c3ccccc3)[C@H](c3ccccc3)N2[C@H](c2ccc(OCCOC(=O)[C@H]3C[C@H]4C(=O)N[C@@H](CC(C)C)C(=O)N4[C@H]3c3ccc(O)cc3)cc2)[C@@]12C(=O)Nc1ccc(I)cc12`: the composite z-score is 0.719 in test [1]; 0.808 in test [3]; 0.0847 in test [4]; -0.481 in test [5]; -0.0478 in [6]; 0.235 in [7]. The composite z-score in test [8] was 0.135; in test [9], 0.859; in test [10], 2; with Albumin (Bos taurus) it was -1.13; in test [12] it was 0.154; in test [13], -0.153. The composite z-score in [14] came to 0.609; in test [15], 2.3; in [16], 0.103; with Sam68 (KHDRBS1), 1.31; in test [17], 0.959; in test [18], 1.22. The z-score in test [2] is -0.866. The composite Z-score in test [11] was 0.761 (inactive).
As for `C[C@H]1ON(c2ccc(C(=O)OC(C)(C)C)cc2)[C@@H](c2ccc(O)cc2)[C@@H]1C(=O)N1C(=O)OC[C@@H]1c1ccccc1`, the composite z-score in [1] is 0.644; in test [3] it was 0.465; in test [4], 0.403; in test [5], -0.32; in test [6], -0.0977; in test [7] it was -0.341. The composite z-score is -0.383 in [8]; 0.165 in test [9]; 0.413 in test [10]; 0.393 in the test with Albumin (Bos taurus); 0.0218 in test [12]; -0.126 in test [13]. In addition, the composite z-score came out at 0.454 in test [14]; 0.741 in test [15]; 0.295 in [16]; 1.32 in the test on Sam68 (KHDRBS1); 0.456 in test [17]; 0.768 in test [18]. Moreover, in test [2], the z-score was -3.09. Also, the composite Z-score in [11] is -0.281 (inactive).
As for `O=C1c2ccccc2[C@](Cc2ccccc2I)(C(=O)NCCN2CCOCC2)[C@H](c2ccc(CO)cc2)N1Cc1ccccc1`, the composite z-score in [1] came out at 1.41; in test [3], 0.522; in test [4], 1.25; in test [5], 0.295; in test [6] it was 0.359; in test [7], 0.385. Further, the composite z-score in [8] was 0.482; in test [9], 0.496; in [10] it was 1.64; with Albumin (Bos taurus) it was 0.673; in test [12], 0.533; in test [13] it was -0.0468. Besides, the composite z-score was determined as 0.377 in [14]; 1.28 in [15]; 0.369 in test [16]; 1.3 in the test with Sam68 (KHDRBS1); 0.286 in test [17]; 1.12 in [18]. The compound further yielded a z-score in test [2] of -1.79. In addition, the composite Z-score in [11] was -0.52 (inactive).

The record behind these values is PubChem BioAssay.
